Test results published in PubChem BioAssay (NCATS).
Inconclusive results are not listed. Unmarked numbers belong to inactive results. The source made the active and inactive calls. Calls come from the whole dose curve; as a rule, active = well fitted cell-killing curve with a large enough effect; inconclusive = small, poorly fitted or top-dose-only effect, or effect the other way; inactive = no such curve, though single readings can be large or run the other way.

Experiments:
[1] = Quantitative High-Throughput drug screen in 47 multiple myeloma cell lines against the NCATS MIPE library collection: MM1R_ATCC cell viability assay (AID 1918981); note: nearly all actives have a fitted effect of over 35% in size
Outline: (§1)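 ATP-based luminescence (CellTiter-Glo, 5 min RT incubation) quantified surviving cells following two days' treatment with MIPE 4.0 agents at 37 °C, 5% CO2.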

[2] = Quantitative High-Throughput drug screen in 47 multiple myeloma cell lines against the NCATS MIPE library collection: LP1_DSMZ cell viability assay (AID 1918982); note: nearly all actives have a fitted effect of over 35% in size
Outline: as §1

[3] = Quantitative High-Throughput drug screen in 47 multiple myeloma cell lines against the NCATS MIPE library collection: KMS28PE_JCRB cell viability assay (AID 1918983); note: nearly all actives have a fitted effect of over 35% in size
Outline: as §1

[4] = Quantitative High-Throughput drug screen in 47 multiple myeloma cell lines against the NCATS MIPE library collection: L363_DSMZ cell viability assay (AID 1918984); note: nearly all actives have a fitted effect of over 40% in size
Outline: as §1

[5] = Quantitative High-Throughput drug screen in 47 multiple myeloma cell lines against the NCATS MIPE library collection: KMS34_JCRB cell viability assay (AID 1918985); note: nearly all actives have a fitted effect of over 40% in size
Outline: as §1

[6] = Quantitative High-Throughput drug screen in 47 multiple myeloma cell lines against the NCATS MIPE library collection: OCIMY7_PLB cell viability assay (AID 1918987); conditions: OCI-MY7 myeloma viability, CellTiter-Glo ATP, 48 h; viability (% of DMSO): at 45.8 µM (top of the series); note: nearly all actives have a fitted effect of over 65% in size
Outline: as §1

[7] = Quantitative High-Throughput drug screen in 47 multiple myeloma cell lines against the NCATS MIPE library collection: OCIMY5_PLB cell viability assay (AID 1918988); note: nearly all actives have a fitted effect of over 65% in size
Outline: as §1

[8] = Quantitative High-Throughput drug screen in 47 multiple myeloma cell lines against the NCATS MIPE library collection: OPM1_PLB cell viability assay (AID 1918989); note: nearly all actives have a fitted effect of over 40% in size
Outline: as §1

[9] = Quantitative High-Throughput drug screen in 47 multiple myeloma cell lines against the NCATS MIPE library collection: SKMM1_PLB cell viability assay (AID 1919863); conditions: SKMM1 myeloma viability, CellTiter-Glo ATP, 48 h; viability: active compounds read low; note: nearly all actives have a fitted effect of over 35% in size
Outline: as §1

[10] = Quantitative High-Throughput drug screen in 47 multiple myeloma cell lines against the NCATS MIPE library collection: U266_ATCC cell viability assay (AID 1919864); note: nearly all actives have a fitted effect of over 35% in size
Outline: as §1

[11] = Quantitative High-Throughput drug screen in 47 multiple myeloma cell lines against the NCATS MIPE library collection: XG6_PLB cell viability assay (AID 1919865); note: nearly all actives have a fitted effect of over 40% in size
Outline: as §1

[12] = Quantitative High-Throughput drug screen in 47 multiple myeloma cell lines against the NCATS MIPE library collection: VP6_DJ cell viability assay (AID 1919867); note: nearly all actives have a fitted effect of over 40% in size
Outline: as §1

[13] = Quantitative High-Throughput drug screen in 47 multiple myeloma cell lines against the NCATS MIPE library collection: PE2_PLB cell viability assay (AID 1919869); note: nearly all actives have a fitted effect of over 35% in size
Outline: as §1

[14] = Quantitative High-Throughput drug screen in 47 multiple myeloma cell lines against the NCATS MIPE library collection: PCM6_Riken cell viability assay (AID 1919870); note: nearly all actives have a fitted effect of over 30% in size
Outline: as §1

[15] = Quantitative High-Throughput drug screen in 47 multiple myeloma cell lines against the NCATS MIPE library collection: RPMI8226_ATCC cell viability assay (AID 1919871); note: nearly all actives have a fitted effect of over 30% in size
Outline: as §1

[16] = Quantitative High-Throughput drug screen in 47 multiple myeloma cell lines against the NCATS MIPE library collection: OPM2_DSMZ cell viability assay (AID 1919872); note: nearly all actives have a fitted effect of over 30% in size
Outline: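 Primary qHTS used for cherry-picking: cells at 500/well, library compounds for 48 h (37C, 5% CO2), luminescent ATP assay.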

[17] = Quantitative High-Throughput drug screen in 47 multiple myeloma cell lines against the NCATS MIPE library collection: KMS11_JCRBsus cell viability assay (AID 1919873); note: nearly all actives have a fitted effect of over 50% in size
Outline: as §1

[18] = Quantitative High-Throughput drug screen in 47 multiple myeloma cell lines against the NCATS MIPE library collection: KMS28BM_JCRB cell viability assay (AID 1919874); note: nearly all actives have a fitted effect of over 35% in size
Outline: as §1

[19] = Quantitative High-Throughput drug screen in 47 multiple myeloma cell lines against the NCATS MIPE library collection: XG1_PLB cell viability assay (AID 1919866); note: nearly all actives have a fitted effect of over 35% in size
Outline: as §1

[20] = Quantitative High-Throughput drug screen in 47 multiple myeloma cell lines against the NCATS MIPE library collection: UTMC2_PLB cell viability assay (AID 1919868); conditions: CellTiter-Glo ATP luminescence, 48 h; viability (% of DMSO control): at 45.8 µM (top of the series); note: nearly all actives have a fitted effect of over 55% in size
Outline: as §1
Potency is the fitted concentration of half-maximal effect.

Compound | Potency [1] | Potency [2] | Potency [3] | Potency [4] | Potency [5] | Potency [6] | Potency [7] | Potency [8] | Potency [9] | Potency [10] | Potency [11] | Potency [12] | Potency [13] | Potency [14] | Potency [15] | Potency [16] | Potency [17] | Potency [18] | Potency [19] | Potency [20]
C=CCNc1c(O)cc2c(O)c1C[C@@H](C)C[C@H](OC)[C@@H](O)[C@@H](C)C=C(C)[C@H](OC(N)=O)[C@@H](OC)C=CC=C(C)C(=O)N2 | 526 nM (active) | 1870 nM (active) | 418 nM (active) | 33.2 nM (active) | 296 nM (active) | 209 nM (active) | 235 nM (active) | 526 nM (active) | 264 nM (active) | 418 nM (active) | 1050 nM (active) | 118 nM (active) | 1480 nM (active) | 833 nM (active) | 418 nM (active) | 1660 nM (active) | 46.9 nM (active) | 935 nM (active) |  | 
O=C(Nc1cccc(Nc2ncc(Br)c(NCCc3cnc[nH]3)n2)c1)N1CCCC1 | 14800 nM (active) | 20900 nM (active) | 14800 nM (active) | inactive | 2960 nM (active) | 3720 nM (active) | 14800 nM (active) | 1870 nM (active) | 23500 nM (active) | 16600 nM (active) | 590 nM (active) | 2640 nM (active) | 2960 nM (active) | 3320 nM (active) |  |  | 8330 nM (active) | 18700 nM (active) | 372 nM (active) | 662 nM (active)
Cn1cc(CNCC2CCN(c3ncc(C(=O)NO)cn3)CC2)c2ccccc21 | 14.8 nM (active) | 41.8 nM (active) | 29.6 nM (active) | 26.4 nM (active) | 18.7 nM (active) | 33.2 nM (active) | 16.6 nM (active) | 11.8 nM (active) | 59 nM (active) |  | 83.3 nM (active) | 13.2 nM (active) | 118 nM (active) | 37.2 nM (active) |  | 41.8 nM (active) | 26.4 nM (active) |  | 52.6 nM (active) | 18.7 nM (active)
Cc1cnc(Nc2ccc(N3CCN(C)CC3)cc2)nc1Nc1cccc(S(=O)(=O)NC(C)(C)C)c1 | 5260 nM (active) | 5260 nM (active) | 7430 nM (active) | 3720 nM (active) | 2350 nM (active) | 935 nM (active) | 1480 nM (active) | 935 nM (active) | 3320 nM (active) |  | 662 nM (active) | 469 nM (active) | 1320 nM (active) | 3720 nM (active) | 4180 nM (active) |  | 1320 nM (active) | 5260 nM (active) | 469 nM (active) | 2350 nM (active)
CC(=O)ON=C1C(c2c(O)[nH]c3cc(Br)ccc23)=Nc2ccccc21 | 16600 nM (active) | 11800 nM (active) | 20900 nM (active) | 3720 nM (active) | 4690 nM (active) | 1480 nM (active) | 9350 nM (active) | 3720 nM (active) | 18700 nM (active) | 14800 nM (active) | 1320 nM (active) | 2640 nM (active) | 4690 nM (active) | 2960 nM (active) | 16600 nM (active) | 18700 nM (active) |  |  | 1660 nM (active) | 
CC(C)N1[N]C(=C2C=c3cc(O)ccc3=N2)c2c(N)ncnc21 | 418 nM (active) | 2.6 nM (active) | 209 nM (active) | 59 nM (active) | 296 nM (active) | 743 nM (active) | 1180 nM (active) | 296 nM (active) | 118 nM (active) | 4180 nM (active) | 296 nM (active) | 264 nM (active) | 148 nM (active) | 1180 nM (active) |  |  | 105 nM (active) |  | 93.5 nM (active) | 187 nM (active)
CCN(CC)CCNC(=O)c1c(C)[nH]c(C=C2C(=O)Nc3ccc(F)cc32)c1C | 3030 nM (active) | 30300 nM (active) | 5400 nM (active) | 540 nM (active) | 6050 nM (active) | 171 nM (active) | 8550 nM (active) | 1520 nM (active) | 27000 nM (active) | 3400 nM (active) | 1710 nM (active) | 1520 nM (active) | 2150 nM (active) | 1520 nM (active) | 10800 nM (active) | 6050 nM (active) | 1520 nM (active) | 5400 nM (active) | 3030 nM (active) | 540 nM (active)
COc1cccc2c1C(=O)c1c(O)c3c(c(O)c1C2=O)C[C@@](O)(C(C)=O)C[C@H]3O[C@H]1C[C@H](N)[C@H](O)[C@H](C)O1 | 26.4 nM (active) | 209 nM (active) | 83.3 nM (active) | 118 nM (active) |  | 418 nM (active) | 46.9 nM (active) | 105 nM (active) | 166 nM (active) | 166 nM (active) | 46.9 nM (active) | 41.8 nM (active) | 41.8 nM (active) | 29.6 nM (active) | 235 nM (active) | 166 nM (active) | 93.5 nM (active) | 29.6 nM (active) | 105 nM (active) | 
CCCCCCCCc1ccc(CCC(N)(CO)CO)cc1 | 9350 nM (active) | 13200 nM (active) | 18700 nM (active) | 4180 nM (active) | 14800 nM (active) | 11800 nM (active) |  | 4690 nM (active) | 23500 nM (active) | 16600 nM (active) | 3320 nM (active) | 4690 nM (active) | 8330 nM (active) | 3720 nM (active) | 9350 nM (active) | 16600 nM (active) | 7430 nM (active) | 7430 nM (active) | 4180 nM (active) | 9350 nM (active)
